Experimental data as given in PubChem BioAssay (Tox21).
Results filed as inconclusive are left out. A number with no mark means an inactive call. Active and inactive are the calls of the source. Calls come from the whole dose curve.

Assay: qHTS assay for small molecule agonists of the antioxidant response element (ARE) signaling pathway - cell viability counter screen (AID 743203); note: nearly all actives have a fitted effect of over 55% in size
Settings: ARE-bla HepG2 viability, CellTiter-Glo luminescence, 16 h; series mostly up to 73.3 µM; viability change, negative = cytotoxic: at the top concentration
From the text: National Center for Advancing Translational Sciences [NCATS]
NIH Chemical Genomics Center [NCGC]
U.S. Environmental Protection Agency [EPA]
National Institutes of Environmental Health Sciences [NIEHS]
National Toxicology Program [NTP]
U.S. Food and Drug Administration [FDA]
Oxidative stress has been implicated in the pathogenesis of a variety of diseases ranging from cancer to neurodegeneration. The antioxidant response element (ARE) signaling pathway plays an important role in the amelioration of oxidative stress. The CellSensor ARE-bla HepG2 cell line (Invitrogen) can be used for analyzing the Nrf2/antioxidant response signaling pathway. Nrf2 (NF-E2-related factor 2) and Nrf1 are transcription factors that bind to AREs and activate these genes. The CellSensor ARE-bla Hep G2 cell line contains a beta-lactamase reporter gene under control of the Antioxidant Response Element (ARE) stably integrated into HepG2 cells. The activation of the report gene under culture conditions can be detected by fluorescence intensity. This cell line has been used to screen the Tox21 10K compound library to identify agonists that induce oxidative stress. The cytotoxicity of the Tox21 compound library against the ARE-bla cell line was tested in parallel by measuring the cell viability using CellTiter-Glo assay (Promega, Madison, WI) in the same wells.
Tox21 Assay Protocol Summary:
ARE-bla HepG2 cells were dispensed at 2,000 cells/5 ul/well in 1536-well white wall/solid bottom plates using a Multidrop Combi (ThermoFisher Scientific, Waltham, MA) dispenser. After the assay plates were incubated at 37C/5% CO2 for 5 hrs, 23 nL of compounds dissolved in DMSO, positive controls or DMSO only was transferred to the assay plate by a pintool work station (Kalypsys, San Diego, CA). The plates were incubated at 37C/5% CO2 for 16 hrs, followed by addition of 4 ul/well of CellTiter-Glo reagent into the assay plates using a Flying Reagent Dispenser (Aurora Discovery, San Diego, CA). After 30 min incubation at room temperature, the luminescence intensity in the assay plates was measured using a ViewLux (PerkinElmer, Shelton, CT) plate reader.
% is set by controls: 0 for no effect and ±100 for the full control effect; potency is the fitted concentration of half-maximal effect.

Row | SMILES | viability change, negative = cytotoxic | Potency
1 | Cc1ccc(C(C)(C)O)cc1 | -0.413% | 
2 | c1csc(SSc2cccs2)c1 | -5.89% | 
3 | Oc1c(I)cc(I)c2cccnc12 | 13.7% | 
4 | C[C@H]1c2cccc(O)c2C(O)=C2C(=O)[C@]3(O)C(O)=C(C(N)=O)C(=O)[C@@H](N(C)C)[C@@H]3[C@@H](O)[C@@H]21 | 3.75% | 
5 | CC1(CN2CCC(n3c(=O)[nH]c4ccccc43)CC2)OCc2ccccc2-n2cccc21 (stereo not given) |  | 33.5 µM (active)
6 | C=C1c2cccc(O)c2C(O)=C2C(=O)[C@]3(O)C(O)=C(C(N)=O)C(=O)[C@@H](N(C)C)[C@@H]3[C@@H](O)[C@H]12 | 15.8% | 
7 | O=c1[nH]c2ccc(Cl)cc2o1 | -8.66% | 
8 | Oc1cc2c(cc1O)[C@H]1c3ccc(O)c(O)c3OC[C@@]1(O)C2 | -6.77% [at 94.8 µM] | 
9 | CC(=O)[C@H]1[C@H](C#N)C[C@H]2[C@@H]3CC=C4C[C@@H](O)CC[C@]4(C)[C@H]3CC[C@@]21C | -0.0132% | 
10 | O=C(Nc1cccc2c(=O)cc(-c3nn[nH]n3)oc12)c1ccc(OCCCCc2ccccc2)cc1 |  | 29.8 µM (active)
11 | CCCCCCCCCI | -0.0003% [at 94.8 µM] | 
12 | c1ccc(C[n+]2cccc3ccccc32)cc1 | 10.5% | 
13 | CCC=CC#N | 0.862% | 
14 | CC(=O)OCCN(CCOC(C)=O)c1ccc(N=Nc2ccc([N+](=O)[O-])cc2C#N)cc1 | 21.3% | 
15 | CC(CCC(=O)O)C(=O)O (stereo not given) | -9.85% | 
16 | CCCCCCCC/C=C\CCCCCCCCCCCC(=O)O | -6.74% [at 94.8 µM] | 
17 | CCOC(=O)c1ccccc1C(=C1C=C(Br)C(=O)C(Br)=C1)c1cc(Br)c(O)c(Br)c1 | -26% | 
18 | CC(C)=CC(=O)C=C(C)C | 9.03% | 
19 | CN(C)CCN1C(=O)c2ccccc2N(C)c2ccccc21 | -0.86% | 
20 | CCCCCC#CC(=O)OC | -4.43% | 

Row | SMILES | viability change, negative = cytotoxic | Potency
21 | CCn1cc(C(=O)O)c(=O)c2cc(F)c(N3CCNCC3)cc21 | -5.51% | 
22 | Cc1cc2c(OCC(CNC(C)(C)C)OC(=O)c3ccccc3)cccc2[nH]1 (stereo not given) | 11.4% | 
23 | CN(C)CCC=C1c2ccccc2C=Cc2ccccc21 | -9.21% | 
24 | CCCCCCCCOc1ccc(C(=O)O)cc1 | -1.91% | 
25 | CCCCOc1ccc(OCCCN2CCOCC2)cc1 | 8.65% | 
26 | Brc1cc2ccccc2c2ccccc12 | 2.18% [at 94.8 µM] | 
27 | Cc1cccc(N(C)C(=S)Oc2ccc3c(c2)CCC3)c1 | 0.362% | 
28 | CCOC(=O)c1ccc(OCCN2C[C@H](O)[C@@H](O)[C@H](O)[C@H]2CO)cc1 | 10.2% | 
29 | CC1CC(OC(=O)C(O)c2ccccc2)CC(C)(C)N1C (stereo not given) | -2.48% | 
30 | O=[N+]([O-])c1ccc(Nc2ccc(Nc3ccccc3)c(S(=O)(=O)O)c2)c([N+](=O)[O-])c1 | -6.04% | 
31 | O=C=Nc1cccc(C(F)(F)F)c1 | -21.3% | 
32 | CC(=O)N/N=C/c1ccc([N+](=O)[O-])o1 | -0.707% | 
33 | FC(F)(F)c1ccccc1Cl | 0.628% [at 94.8 µM] | 
34 | O=C1Cc2cc(Cl)ccc2N1 | 14.8% | 
35 | CCCCC(CC)COP(=O)(O)O (stereo not given) | -5.57% [at 94.8 µM] | 
36 | Cc1c(C)c2c(c(C)c1OC(=O)CCC(=O)OCCO)CC[C@@](C)(CCC[C@H](C)CCC[C@H](C)CCCC(C)C)O2 | -32.3% | 
37 | CCCCN(CCCC)C(C(N)=O)c1ccc(OC)cc1 (stereo not given) | 0.581% | 
38 | CCOC(=O)c1ccc(C#Cc2ccc3c(c2)C(C)(C)CCS3)nc1 | -0.316% | 
39 | OC[C@H]1O[C@@H](n2cnc3c(=S)nc[nH]c32)[C@H](O)[C@@H]1O |  | 2.66 µM (active)
40 | CC=C(Cl)Cl | 1.26% | 
